Assay results published in PubChem BioAssay (Tox21).
Inconclusive results are not listed. Activity calls are given as the source filed them. Unless noted, calls come from the whole dose curve.

How the values were obtained:
[1] = Nuclear factor erythroid 2-related factor 2/antioxidant responsive element (Nrf2/ARE) small molecule agonists: qHTS cell viability counter screen in human keratinocytes (AID 1919968; active = well fitted curve in the direction sought with a large enough effect in the repeat runs; an effect the other way counts as inactive or inconclusive; note: nearly all actives have a fitted effect of over 55% in size)
In short: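 CellTiter-Fluor fluorescence, read 1 h after reagent, gave viability in the same wells as the ARE-luciferase assay. KeratinoSens cells (1,500/well) had 23 h compound exposure at 37 C/5% CO2 following 5 h plating.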

[2] = Nuclear factor erythroid 2-related factor 2/antioxidant responsive element (Nrf2/ARE) small molecule agonists: luciferase reporter gene qHTS assay in human keratinocytes (AID 1919969); note: nearly all actives have a fitted effect of over 35% in size
[3] = target: Gonadotropin-releasing hormone receptor (Homo sapiens) (UniProt P30968); experiment: Human gonadotropin-releasing hormone receptor (GnRHR) small molecule agonists, calcium flux assay in GnRHR-HEK293 cells (AID 1920063); note: nearly all actives have a fitted effect of over 35% in size
Gonadotropin-releasing hormone receptor (Homo sapiens), sequence (P30968 whole entry, looked up): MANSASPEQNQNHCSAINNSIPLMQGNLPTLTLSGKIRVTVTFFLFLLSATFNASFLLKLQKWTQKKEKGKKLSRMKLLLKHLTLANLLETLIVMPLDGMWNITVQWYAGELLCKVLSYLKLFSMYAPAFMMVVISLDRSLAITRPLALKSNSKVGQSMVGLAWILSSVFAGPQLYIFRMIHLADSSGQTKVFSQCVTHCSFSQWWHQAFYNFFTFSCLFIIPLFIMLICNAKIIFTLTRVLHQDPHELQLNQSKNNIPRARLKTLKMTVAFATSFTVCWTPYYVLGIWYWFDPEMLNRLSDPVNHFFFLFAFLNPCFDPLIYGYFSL
In short: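 Agonist mode: compounds at 15 concentrations, in triplicate, went onto calcium dye-loaded GnRHR-HEK293 cells. Intracellular calcium was then followed as 480/540 nm fluorescence at 1 s intervals over 3 min.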

[4] = target: KiSS-1 receptor (Homo sapiens) (UniProt Q969F8); experiment: Human kisspeptin (KISS1R) small molecule agonists, calcium flux assay in KISS1R-HEK293 cells (AID 1920064; active = well fitted curve in the direction sought with a large enough effect in the repeat runs; an effect the other way counts as inactive or inconclusive)
KiSS-1 receptor (Homo sapiens), sequence (Q969F8 whole entry, looked up): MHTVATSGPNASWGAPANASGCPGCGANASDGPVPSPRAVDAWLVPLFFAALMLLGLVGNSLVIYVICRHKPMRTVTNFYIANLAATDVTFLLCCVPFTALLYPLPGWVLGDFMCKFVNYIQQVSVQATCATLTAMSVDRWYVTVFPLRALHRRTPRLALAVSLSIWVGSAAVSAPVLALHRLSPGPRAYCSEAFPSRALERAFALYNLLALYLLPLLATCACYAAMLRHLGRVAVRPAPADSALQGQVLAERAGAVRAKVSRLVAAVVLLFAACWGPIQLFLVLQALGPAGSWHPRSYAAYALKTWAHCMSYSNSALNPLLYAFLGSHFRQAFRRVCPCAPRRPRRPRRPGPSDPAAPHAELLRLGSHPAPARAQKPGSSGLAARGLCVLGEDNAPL
In short: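 Agonist mode: intracellular calcium rise tracked at 1 s intervals over 3 min (480/540 nm) immediately after compound addition to dye-loaded KISS1R-HEK293 stable cells. Each compound tested at 15 concentrations in triplicate.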

[5] = G protein-coupled receptor (GPCR) small molecule agonists, calcium flux assay: HEK293 wild type cell line counter screen (AID 1920065)
In short: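 Calcium flux counter screen: compound added in agonist mode at 15 concentrations in triplicate to dye-loaded parental HEK293 cells. Fluorescence (480/540) read kinetically for 3 min; ATP served as positive control.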

[6] = p53 small molecule agonists, cell-based qHTS assay with rat liver microsomes (AID 1963578)
In short: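 Compound in DMSO added to p53RE-bla cells 5 h post-plating; rat microsomes/NADPH 0.5 mg/mL final; 16 h, 37 C; LiveBLAzer 2 h RT.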

[7] = p53 small molecule agonists, cell-based qHTS assay with human liver microsomes: qHTS cell viability counter screen (AID 1963579); note: nearly all actives have a fitted effect of over 45% in size
In short: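 HLM-supplemented (0.5 mg/mL final) and NADPH-supplemented (0.5 mg/mL final) p53RE-bla cultures, 4,000 cells per well, were dosed with compounds in DMSO for 16 h at 37 C; luminescent ATP detection (CellTiter-Glo, 30 min, room temperature) quantified surviving cells.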

[8] = p53 small molecule agonists, cell-based qHTS assay with rat liver microsomes: qHTS cell viability counter screen (AID 1963580); note: nearly all actives have a fitted effect of over 45% in size
In short: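 Cytotoxicity counter screen: intracellular ATP read by CellTiter-Glo luminescence in the p53 reporter wells. HCT-116 p53RE-bla cells were treated for 16 h at 37 C alongside rat liver microsomes and NADPH, each 0.5 mg/mL final.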

[9] = p53 small molecule agonists, cell-based qHTS assay: qHTS cell viability counter screen (AID 1963581); note: nearly all actives have a fitted effect of over 45% in size
In short: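 Counter screen read by CellTiter-Glo luminescence (ATP content, 30 min at room temperature), run in the same wells as the beta-lactamase reporter read. HCT-116 p53RE-bla cells saw compounds for 16 h at 37 C.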

[10] = p53 small molecule agonists, cell-based qHTS assay (AID 1963582; active = well fitted activation curve with a large enough effect in the signal ratio in the repeat runs, not every such curve was filed as active; the % refers to the signal ratio)
In short: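 Read-out is beta-lactamase FRET fluorescence after 2 h at room temperature with LiveBLAzer B/G substrate. p53 response element-bla cells were treated 16 h at 37 C with compounds in DMSO, added 5 h after seeding.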

[11] = target: 5-hydroxytryptamine receptor 2A (Homo sapiens) (UniProt P28223); experiment: 5-hydroxytryptamine receptor 2A (HTR2A) small molecule antagonists, cell-based qHTS assay (AID 1963586); note: nearly all actives have a fitted effect of over 45% in size
5-hydroxytryptamine receptor 2A (Homo sapiens), sequence (P28223 whole entry, looked up): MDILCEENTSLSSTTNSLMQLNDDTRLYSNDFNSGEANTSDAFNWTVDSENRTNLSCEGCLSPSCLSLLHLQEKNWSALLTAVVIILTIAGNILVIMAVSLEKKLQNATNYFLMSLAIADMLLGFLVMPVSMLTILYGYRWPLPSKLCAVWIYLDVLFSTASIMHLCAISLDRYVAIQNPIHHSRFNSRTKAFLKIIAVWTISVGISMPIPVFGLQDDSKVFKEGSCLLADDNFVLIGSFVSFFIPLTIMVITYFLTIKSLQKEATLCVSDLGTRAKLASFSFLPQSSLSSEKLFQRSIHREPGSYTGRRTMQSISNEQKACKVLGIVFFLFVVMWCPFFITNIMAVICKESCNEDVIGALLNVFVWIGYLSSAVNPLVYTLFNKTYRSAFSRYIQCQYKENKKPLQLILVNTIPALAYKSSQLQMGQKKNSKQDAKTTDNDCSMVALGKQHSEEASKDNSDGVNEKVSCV
In short: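 CHO cells stably expressing human HTR2A were plated for 18 h at 37 C, then loaded with calcium dye for 1 h. Compounds were preincubated 5 min at room temperature before DOI (4 nM solution) was added. Kinetic fluorescence was read for 3 min.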

[12] = target: 5-hydroxytryptamine receptor 2A (Homo sapiens) (UniProt P28223); experiment: 5-hydroxytryptamine receptor 2A (HTR2A) small molecule agonists, cell-based qHTS assay (AID 1963587); note: nearly all actives have a fitted effect of over 30% in size
In short: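 Kinetic calcium-flux fluorescence (2 min, 1 sec intervals) after compound addition in agonist mode. HTR2A-CHO cells were cultured 18 h, then dye-loaded 1 h at 37 C.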

[13] = target: Muscarinic acetylcholine receptor M1 (Homo sapiens) (UniProt P11229); experiment: Cholinergic receptor muscarinic 1 (CHRM1) small molecule antagonists, cell-based qHTS assay (AID 1963588); note: nearly all actives have a fitted effect of over 40% in size
Muscarinic acetylcholine receptor M1 (Homo sapiens), sequence (P11229 whole entry, looked up): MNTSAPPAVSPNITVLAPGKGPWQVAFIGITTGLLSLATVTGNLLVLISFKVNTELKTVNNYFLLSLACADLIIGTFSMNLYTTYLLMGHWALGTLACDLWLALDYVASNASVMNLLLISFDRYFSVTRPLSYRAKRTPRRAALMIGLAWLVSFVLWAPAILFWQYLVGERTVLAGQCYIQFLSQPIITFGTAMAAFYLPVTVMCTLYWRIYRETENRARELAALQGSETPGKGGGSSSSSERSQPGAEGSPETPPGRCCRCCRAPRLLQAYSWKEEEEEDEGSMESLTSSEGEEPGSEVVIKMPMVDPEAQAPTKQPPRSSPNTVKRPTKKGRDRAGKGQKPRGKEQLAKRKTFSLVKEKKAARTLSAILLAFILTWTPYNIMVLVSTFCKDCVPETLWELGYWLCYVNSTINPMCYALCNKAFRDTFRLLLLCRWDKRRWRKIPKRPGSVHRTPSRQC
In short: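 Compounds were tested at 15 concentrations in three independent runs. Dye-loaded CHRM1-CHO cells were exposed 5 min at room temperature before stimulation by acetylcholine added at 50nM. Intracellular calcium was read kinetically on FDSS for 3 min.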

[14] = target: Muscarinic acetylcholine receptor M1 (Homo sapiens) (UniProt P11229); experiment: Cholinergic receptor muscarinic 1 (CHRM1) small molecule agonists, cell-based qHTS assay (AID 1963589); note: nearly all actives have a fitted effect of over 35% in size
In short: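 Agonist-mode calcium-flux screen: compounds at 15 concentrations, three independent runs, were pin-transferred onto dye-loaded human CHRM1-CHO cells. Fluorescence was then recorded kinetically every second over minutes.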

[15] = cAMP Responsive Elements (CRE) small molecule agonists, cell-based qHTS assay (AID 1963590)
In short: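 Agonist mode: compound added to CRE-bla HEK 293T cells (2,000/well, 18 h after plating) for 3 h at 37 C/5% CO2. Reporter activity detected via FRET beta-lactamase substrate, 2 h room-temperature loading.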

[16] = cAMP Responsive Elements (CRE) small molecule antagonists, cell-based qHTS assay (AID 1963591; active = well fitted inhibition curve with a large enough effect in the signal ratio in the repeat runs, not every such curve was filed as active; the % refers to the signal ratio)
In short: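 Antagonist mode: compounds are added alongside the adenylyl cyclase activator NKH477 (0.25 uM final) to CRE-bla HEK293T cells for 3 h. LiveBLAzer FRET substrate, 2 h at room temperature, reports bla expression.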

[17] = target: Beta-2 adrenergic receptor (Homo sapiens) (UniProt P07550); experiment: Adrenergic beta2 receptor (ADRB2) small molecule antagonists, cell-based qHTS assay (AID 1963592); note: series mostly up to about 92 µM; nearly all actives have a fitted effect of over 50% in size
Beta-2 adrenergic receptor (Homo sapiens), sequence (P07550 whole entry, looked up): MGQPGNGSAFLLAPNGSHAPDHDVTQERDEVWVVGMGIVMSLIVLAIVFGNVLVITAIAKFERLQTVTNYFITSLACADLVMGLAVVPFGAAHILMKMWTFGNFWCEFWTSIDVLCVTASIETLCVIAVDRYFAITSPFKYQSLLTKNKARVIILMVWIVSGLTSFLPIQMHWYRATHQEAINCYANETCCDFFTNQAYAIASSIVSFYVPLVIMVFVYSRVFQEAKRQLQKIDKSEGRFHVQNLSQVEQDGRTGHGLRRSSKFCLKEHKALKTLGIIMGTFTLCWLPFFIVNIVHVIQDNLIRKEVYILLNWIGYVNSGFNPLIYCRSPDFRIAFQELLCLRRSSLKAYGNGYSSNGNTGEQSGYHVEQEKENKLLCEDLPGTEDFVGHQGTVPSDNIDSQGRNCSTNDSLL
In short: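 Assay format: CHO-ADRB2 cells, 18-20hr seeding at 37C/5% CO2, then compound plus 1nM isoproterenol agonist mix for 0.5hr RT. Homogeneous time-resolved fluorescence cAMP detection after 1hr, expressed as 665/615 nm ratio.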

[18] = target: Beta-2 adrenergic receptor (Homo sapiens) (UniProt P07550); experiment: Adrenergic beta2 receptor (ADRB2) small molecule agonists, cell-based qHTS assay (AID 1963593);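 note: CHO cells stably overexpressing human ADRB2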
In short: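 CHO cells stably over-expressing ADRB2 were plated overnight at 37C, then dosed with compounds plus a stimulation mix containing 100uM IBMX and 25uM Ro-20-1724 for 0.5hr at room temperature. cAMP was measured by HTRF competition, 1hr.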

[19] = target: D(2) dopamine receptor (Homo sapiens) (UniProt P14416); experiment: Dopamine D2 receptor (DRD2) small molecule agonists, cell-based qHTS assay (AID 1963594); note: nearly all actives have a fitted effect of over 35% in size
D(2) dopamine receptor (Homo sapiens), sequence (P14416 whole entry, looked up): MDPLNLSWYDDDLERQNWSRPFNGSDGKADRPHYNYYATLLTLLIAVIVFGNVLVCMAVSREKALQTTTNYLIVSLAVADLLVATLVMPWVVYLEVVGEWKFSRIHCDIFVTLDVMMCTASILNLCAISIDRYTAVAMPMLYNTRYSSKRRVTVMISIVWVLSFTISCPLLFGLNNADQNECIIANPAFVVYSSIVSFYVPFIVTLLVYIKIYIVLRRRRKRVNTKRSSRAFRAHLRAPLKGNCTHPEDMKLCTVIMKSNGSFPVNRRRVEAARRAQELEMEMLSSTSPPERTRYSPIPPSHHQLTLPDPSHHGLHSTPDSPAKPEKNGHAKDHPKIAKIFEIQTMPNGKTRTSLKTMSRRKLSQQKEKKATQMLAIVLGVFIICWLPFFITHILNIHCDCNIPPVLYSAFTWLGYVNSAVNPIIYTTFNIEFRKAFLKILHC
In short: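 cAMP accumulation in DRD2-HEK293 cells measured by HTRF after 1 h detection; compounds added 10 min before NKH477 (200nM […]) forskolin-analogue stimulation, 30 min at room temperature, with Ro20-1724 present at 0.1 mM final.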

[20] = target: D(2) dopamine receptor (Homo sapiens) (UniProt P14416); experiment: Dopamine D2 receptor (DRD2) small molecule antagonists, cell-based qHTS assay (AID 1963595; active = well fitted inhibition curve with a large enough effect in the signal ratio in the repeat runs, with a control signal flat; the % refers to the signal ratio)
In short: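 HEK293 cells stably expressing DRD2, preincubated with 0.1 mM Ro20-1724 and compounds 10 min, were stimulated with 200 nM NKH477 plus 12 nM quinpirole for 30 min at room temperature; cAMP measured by HTRF (665/620 nm).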
% is set by controls: 0 for no effect and ±100 for the full control effect.

C1CN(CCOCCN2CCOCC2)CCO1
inactive: Potency [1] | Potency [2] | Potency [3] | Potency [4] | Potency [5] | Potency [6] | Potency [7] | Potency [8] | Potency [9] | Potency [10] | Potency [11] | Potency [12] | Potency [13] | Potency [14] | Potency [15] | Potency [16] | Potency [17] | Potency [18] | Potency [19]

CC(=O)OC/C=C/c1ccccc1
inactive: Potency [1] | Potency [2] | Potency [3] | Potency [4] | Potency [5] | Potency [6] | Potency [7] | Potency [8] | Potency [9] | Potency [10] | Potency [11] | Potency [12] | Potency [13] | Potency [14] | Potency [15] | Potency [16] | Potency [17] | Potency [18] | Potency [19] | Potency [20]

CCCCOCCOCCOCCCC
inactive: Potency [1] | Potency [2] | Potency [3] | Potency [4] | Potency [5] | Potency [7] | Potency [8] | Potency [11] | Potency [12] | Potency [13] | Potency [14] | Potency [16] | Potency [17] | Potency [18] | Potency [19] | Potency [20]

CC(=O)OC[C@H]1O[C@@H](OC(C)=O)[C@H](OC(C)=O)[C@@H]1OC(C)=O
inactive: Potency [1] | Potency [2] | Potency [3] | Potency [4] | Potency [5] | Potency [6] | Potency [7] | Potency [8] | Potency [9] | Potency [10] | Potency [11] | Potency [12] | Potency [13] | Potency [14] | Potency [15] | Potency [16] | Potency [17] | Potency [18] | Potency [19] | Potency [20]

O=C1CCCc2ccccc21
inactive: Potency [1] | Potency [2] | Potency [3] | Potency [4] | Potency [5] | Potency [7] | Potency [8] | Potency [9] | Potency [10] | Potency [11] | Potency [12] | Potency [13] | Potency [14] | Potency [15] | Potency [16] | Potency [17] | Potency [19] | Potency [20]

NC(=O)Nc1ccc(Cl)cc1
inactive: Potency [1] | Potency [2] | Potency [3] | Potency [4] | Potency [5] | Potency [7] | Potency [8] | Potency [9] | Potency [10] | Potency [11] | Potency [13] | Potency [14] | Potency [15] | Potency [16] | Potency [17] | Potency [18] | Potency [19] | Potency [20]

NC(=S)Nc1cccc2ccccc12
inactive: activity change, negative = cytotoxicity [1] -1.52% [at 8.39 µM] | activity, positive = activation [2] -4.89% [at 8.39 µM] | activity change [3] 0.074% [at 5.22 µM, stronger effect = higher value] | activation [4] 6.64% [at 6.97 µM] | activation [5] -0.659% [at 5.23 µM] | activity change, negative = cytotoxicity [7] 3.12% [at 5.99 µM] | activity change, negative = cytotoxicity [8] 8.96% [at 5.99 µM] | activity change, negative = cytotoxicity [9] 19.8% [at 5.99 µM] | activation [10] -2.75% [at 5.99 µM] | activity, negative = inhibition [11] 12.8% [at 5.62 µM] | activation [12] 1.75% [at 7.02 µM] | activity, negative = inhibition [13] -5.9% [at 5.58 µM] | activation [14] 0.152% [at 6.97 µM] | activity change, negative = inhibition [16] 1.21% [at 8.39 µM] | activity change, negative = inhibition [17] -15.5% [at 8.39 µM] | activation [19] 2.03% [at 8.39 µM] | activity change, negative = inhibition [20] -0.294% [at 8.38 µM]
